Inconclusive results are not listed. A call without a number means that no potency is given here. The source made the active and inactive calls. Unless noted, calls come from the whole dose curve.
Columns and labels:
[1] = Nuclear factor erythroid 2-related factor 2/antioxidant responsive element (Nrf2/ARE) small molecule agonists: qHTS cell viability counter screen in human keratinocytes (AID 1919968; active = well fitted curve in the direction sought with a large enough effect in the repeat runs; an effect the other way counts as inactive or inconclusive; note: nearly all actives have a fitted effect of over 55% in size; note: potency is the fitted concentration of half-maximal effect); conditions: KeratinoSens HaCaT ARE cells viability, CellTiter-Fluor, 24 h; series mostly up to 92.4 µM
Summary of the method: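 KeratinoSens HaCaT cells, 1,500/well, preincubated 5 h, then exposed to compounds in DMSO for 23 h at 37 C/5% CO2. Viability read as CellTiter-Fluor fluorescence after 1 h, in the same wells as the ARE-luciferase read.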

[2] = Nuclear factor erythroid 2-related factor 2/antioxidant responsive element (Nrf2/ARE) small molecule agonists: luciferase reporter gene qHTS assay in human keratinocytes (AID 1919969); conditions: KeratinoSens HaCaT ARE-luciferase, luminescence, 24 h; series mostly up to 92.4 µM; note: nearly all actives have a fitted effect of over 35% in size; note: potency is the fitted concentration of half-maximal effect
[3] = target: Gonadotropin-releasing hormone receptor (Homo sapiens) (UniProt P30968); assay: Human gonadotropin-releasing hormone receptor (GnRHR) small molecule agonists, calcium flux assay in GnRHR-HEK293 cells (AID 1920063); conditions: calcium flux fluorescence, agonist mode; series mostly up to 57.6 µM; note: nearly all actives have a fitted effect of over 35% in size
Summary of the method: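 HEK293 cells stably expressing human GnRHR were dye-loaded for 1 h at 37 C. Compound was added in agonist mode and fluorescence (Ex/Em 480/540) recorded kinetically for 3 min. Fifteen concentrations, triplicates.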

[4] = target: KiSS-1 receptor (Homo sapiens) (UniProt Q969F8); assay: Human kisspeptin (KISS1R) small molecule agonists, calcium flux assay in KISS1R-HEK293 cells (AID 1920064; active = well fitted curve in the direction sought with a large enough effect in the repeat runs; an effect the other way counts as inactive or inconclusive); conditions: KISS1R-HEK293, calcium flux fluorescence, agonist; series mostly up to 76.8 µM
Summary of the method: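 HEK293 cells stably expressing human KISS1R were loaded with calcium dye for 1 h at 37 C, then given compound; fluorescence (Ex/Em 480/540) was read kinetically for 3 min. Fifteen concentrations, triplicate.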

[5] = G protein-coupled receptor (GPCR) small molecule agonists, calcium flux assay: HEK293 wild type cell line counter screen (AID 1920065); conditions: HEK293 WT calcium flux, fluorescence, agonist mode; series mostly up to 57.6 µM
Summary of the method: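 Wild-type HEK293 cells plated 18 h, loaded with calcium dye 1 h at 37 C, then compounds added in agonist mode (ATP as positive control). Kinetic fluorescence Ex/Em 480/540 recorded 3 min at 1 sec intervals; 15 concentrations, triplicate.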

[6] = p53 small molecule agonists, cell-based qHTS assay with human liver microsomes: qHTS cell viability counter screen (AID 1963579); conditions: p53RE-bla HCT-116 viability, ATP luminescence, 16 h, HLM; series mostly up to 66 µM; note: nearly all actives have a fitted effect of over 45% in size
Summary of the method: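 In this multiplexed counter screen, the reporter plates were subsequently treated with CellTiter-Glo so that cell viability, reflected by luminescence, could be recorded for p53RE-bla cells dosed 16 h with compounds under microsomal activation (HLM and NADPH).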

[7] = p53 small molecule agonists, cell-based qHTS assay with rat liver microsomes: qHTS cell viability counter screen (AID 1963580); conditions: p53RE-bla HCT-116 + rat microsomes, ATP viability, 16 h; series mostly up to 66 µM; note: nearly all actives have a fitted effect of over 45% in size; note: potency is the fitted concentration of half-maximal effect
Summary of the method: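 p53RE-bla HCT-116 cells were exposed 16 h at 37 C to compounds with rat liver microsomes (0.5 mg/mL) and NADPH (0.5 mg/mL). Viability was measured in the same wells as ATP content by CellTiter-Glo luminescence.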

[8] = p53 small molecule agonists, cell-based qHTS assay: qHTS cell viability counter screen (AID 1963581); conditions: p53RE-bla HCT-116 viability, ATP luminescence, 16 h; series mostly up to 66 µM; note: nearly all actives have a fitted effect of over 45% in size
Summary of the method: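 p53RE-bla HCT-116 cells, compounds added 5 h after plating and incubated 16 h at 37 C. Cytotoxicity measured in the same wells as intracellular ATP by CellTiter-Glo luminescence after 30 min at room temperature.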

[9] = target: 5-hydroxytryptamine receptor 2A (Homo sapiens) (UniProt P28223); assay: 5-hydroxytryptamine receptor 2A (HTR2A) small molecule antagonists, cell-based qHTS assay (AID 1963586); conditions: HTR2A-CHO cells, DOI-induced calcium flux, fluorescence; series mostly up to 61.5 µM; note: nearly all actives have a fitted effect of over 45% in size
Summary of the method: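 Antagonist-mode intracellular calcium assay: DOI (4 nM) added after 5 min compound pre-incubation at room temperature to dye-loaded HTR2A-CHO cells. Fluorescence followed for 3 min, sampled every second.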

[10] = target: 5-hydroxytryptamine receptor 2A (Homo sapiens) (UniProt P28223); assay: 5-hydroxytryptamine receptor 2A (HTR2A) small molecule agonists, cell-based qHTS assay (AID 1963587); conditions: HTR2A-CHO cells, calcium flux fluorescence, agonist mode; series mostly up to 76.8 µM; note: nearly all actives have a fitted effect of over 30% in size
Summary of the method: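 CHO cells stably expressing human HTR2A, plated 18 h, loaded with calcium dye 1 h at 37 C. Agonist mode: compounds added and intracellular calcium fluorescence recorded kinetically for 2 min at 1 sec intervals.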

[11] = target: Muscarinic acetylcholine receptor M1 (Homo sapiens) (UniProt P11229); assay: Cholinergic receptor muscarinic 1 (CHRM1) small molecule antagonists, cell-based qHTS assay (AID 1963588); conditions: CHRM1-CHO antagonist mode, calcium flux fluorescence; series mostly up to 61.5 µM; note: nearly all actives have a fitted effect of over 40% in size
Summary of the method: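 CHRM1-CHO calcium-flux assay, antagonist mode. Cells were seeded 18 h, dye-loaded 1 h at 37 C and given compound for 5 min at RT, then acetylcholine was added at 50nM. FDSS fluorescence was read 3 min; 15 concentrations, three runs.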

[12] = target: Muscarinic acetylcholine receptor M1 (Homo sapiens) (UniProt P11229); assay: Cholinergic receptor muscarinic 1 (CHRM1) small molecule agonists, cell-based qHTS assay (AID 1963589); conditions: CHRM1-CHO cells, agonist mode, calcium flux fluorescence; series mostly up to 76.8 µM; note: nearly all actives have a fitted effect of over 35% in size
Summary of the method: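 CHO cells stably expressing human CHRM1 were loaded with calcium dye for 1 h at 37 C, then compound was added in agonist mode. Intracellular calcium fluorescence was followed kinetically at 1 s intervals. Fifteen concentrations were tested in three independent runs.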

[13] = target: Beta-2 adrenergic receptor (Homo sapiens) (UniProt P07550); assay: Adrenergic beta2 receptor (ADRB2) small molecule antagonists, cell-based qHTS assay (AID 1963592); conditions: CHO-ADRB2 cells, isoproterenol-stimulated cAMP HTRF ratio, 0.5 h; series mostly up to 92.4 µM; note: nearly all actives have a fitted effect of over 50% in size
Summary of the method: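 Cells (CHO, stable ADRB2 overexpression) incubated 18-20hr at 37C; compounds added from DMSO; agonist mix (1nM isoproterenol, 100uM IBMX, 25uM Ro-20-1724) added; 0.5hr RT; d2-cAMP and anti-cAMP-cryptate added; 1hr RT; 665/615 nm read.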

[14] = target: Beta-2 adrenergic receptor (Homo sapiens) (UniProt P07550); assay: Adrenergic beta2 receptor (ADRB2) small molecule agonists, cell-based qHTS assay (AID 1963593); conditions: CHO-ADRB2 cells, cAMP HTRF, 30 min; series mostly up to 92.4 µM;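 note: CHO cells stably overexpressing human ADRB2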
Summary of the method: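 CHO cells stably over-expressing ADRB2 were plated overnight at 37C, then dosed with compounds plus a stimulation mix containing 100uM IBMX and 25uM Ro-20-1724 for 0.5hr at room temperature. cAMP was measured by HTRF competition, 1hr.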

[15] = target: D(2) dopamine receptor (Homo sapiens) (UniProt P14416); assay: Dopamine D2 receptor (DRD2) small molecule agonists, cell-based qHTS assay (AID 1963594); conditions: HEK293-DRD2 cAMP HTRF, agonist mode, 30 min; series mostly up to 92.4 µM; note: nearly all actives have a fitted effect of over 35% in size
Summary of the method: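 HEK293 cells stably expressing human DRD2, pre-treated with PDE inhibitor Ro20-1724 (0.1 mM final) and compound 10 min at room temperature, then stimulated with NKH477 (200nM […]) for 30 min. cAMP read by HTRF (665/620 nm).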

[16] = target: D(2) dopamine receptor (Homo sapiens) (UniProt P14416); assay: Dopamine D2 receptor (DRD2) small molecule antagonists, cell-based qHTS assay (AID 1963595; active = well fitted inhibition curve with a large enough effect in the signal ratio in the repeat runs, with a control signal flat; the % refers to the signal ratio); conditions: HEK293-DRD2 cAMP HTRF antagonist mode; series mostly up to 92.4 µM
Summary of the method: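 HEK293 cells stably expressing DRD2 were preincubated with 0.1 mM Ro20-1724, then with compound for 10 min at room temperature. Cells were stimulated with 200 nM NKH477 plus 12 nM quinpirole for 30 min, and cAMP was read by HTRF.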

[17] = cAMP Responsive Elements (CRE) small molecule antagonists, cell-based qHTS assay (AID 1963591; active = well fitted inhibition curve with a large enough effect in the signal ratio in the repeat runs, not every such curve was filed as active; the % refers to the signal ratio; note: potency is the fitted concentration of half-maximal effect); conditions: CRE-bla HEK293T, beta-lactamase FRET ratio; series mostly up to 92.4 µM
Summary of the method: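 CRE-bla HEK293T cells plated 18 h, then given compound plus NKH477 at 0.25 uM final for 3 h at 37C. Beta-lactamase reporter read with LiveBLAzer B/G FRET substrate after 2 h at room temperature.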

[18] = cAMP Responsive Elements (CRE) small molecule agonists, cell-based qHTS assay (AID 1963590); conditions: CRE-bla HEK293T, beta-lactamase FRET ratio, 3 h; series mostly up to 92.4 µM
Summary of the method: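 CRE-bla HEK 293T cells, 2,000/well in DMEM with 10% dialyzed FBS and 25 mM HEPES, pre-incubated 18 h at 37 C, then exposed to compound 3 h at 37 C. Beta-lactamase reporter read with LiveBLAzer B/G FRET substrate after 2 h at room temperature.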

Muscarinic acetylcholine receptor M1 (Homo sapiens), sequence (P11229 whole entry, looked up): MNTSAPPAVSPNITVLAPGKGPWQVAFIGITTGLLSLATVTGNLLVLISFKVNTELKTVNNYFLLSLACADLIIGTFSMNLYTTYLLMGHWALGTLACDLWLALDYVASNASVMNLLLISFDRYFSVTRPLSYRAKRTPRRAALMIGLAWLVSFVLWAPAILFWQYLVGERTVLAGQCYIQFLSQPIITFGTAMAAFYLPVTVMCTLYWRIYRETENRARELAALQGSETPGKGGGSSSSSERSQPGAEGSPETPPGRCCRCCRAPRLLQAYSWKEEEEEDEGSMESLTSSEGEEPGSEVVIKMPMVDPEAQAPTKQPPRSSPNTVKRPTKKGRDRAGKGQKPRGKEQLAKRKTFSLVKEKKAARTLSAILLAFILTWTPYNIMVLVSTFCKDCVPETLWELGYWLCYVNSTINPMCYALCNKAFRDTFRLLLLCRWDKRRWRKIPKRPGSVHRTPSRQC
5-hydroxytryptamine receptor 2A (Homo sapiens), sequence (P28223 whole entry, looked up): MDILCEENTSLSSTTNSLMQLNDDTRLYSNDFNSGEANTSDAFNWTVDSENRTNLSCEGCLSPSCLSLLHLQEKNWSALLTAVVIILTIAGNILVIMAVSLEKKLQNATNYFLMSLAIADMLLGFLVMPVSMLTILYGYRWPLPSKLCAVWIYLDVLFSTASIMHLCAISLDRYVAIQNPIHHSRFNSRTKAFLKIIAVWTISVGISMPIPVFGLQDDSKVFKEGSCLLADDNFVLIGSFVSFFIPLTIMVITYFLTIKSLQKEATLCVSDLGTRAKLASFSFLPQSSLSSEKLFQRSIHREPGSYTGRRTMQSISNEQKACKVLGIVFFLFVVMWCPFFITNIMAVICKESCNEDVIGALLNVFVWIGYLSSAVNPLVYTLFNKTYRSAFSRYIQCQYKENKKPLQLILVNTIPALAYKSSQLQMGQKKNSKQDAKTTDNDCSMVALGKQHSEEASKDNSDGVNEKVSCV
Beta-2 adrenergic receptor (Homo sapiens), sequence (P07550 whole entry, looked up): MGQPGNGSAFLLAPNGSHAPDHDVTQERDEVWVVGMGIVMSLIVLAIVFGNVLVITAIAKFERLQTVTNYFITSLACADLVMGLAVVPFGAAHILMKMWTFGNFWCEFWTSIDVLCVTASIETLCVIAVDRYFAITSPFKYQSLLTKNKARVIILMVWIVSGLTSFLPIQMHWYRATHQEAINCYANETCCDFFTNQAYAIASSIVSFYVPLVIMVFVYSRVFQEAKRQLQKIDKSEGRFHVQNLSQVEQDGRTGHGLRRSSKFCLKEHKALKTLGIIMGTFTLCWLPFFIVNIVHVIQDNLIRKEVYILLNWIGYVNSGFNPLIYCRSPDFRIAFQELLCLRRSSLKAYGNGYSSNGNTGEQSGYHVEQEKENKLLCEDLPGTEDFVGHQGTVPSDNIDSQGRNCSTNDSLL
Gonadotropin-releasing hormone receptor (Homo sapiens), sequence (P30968 whole entry, looked up): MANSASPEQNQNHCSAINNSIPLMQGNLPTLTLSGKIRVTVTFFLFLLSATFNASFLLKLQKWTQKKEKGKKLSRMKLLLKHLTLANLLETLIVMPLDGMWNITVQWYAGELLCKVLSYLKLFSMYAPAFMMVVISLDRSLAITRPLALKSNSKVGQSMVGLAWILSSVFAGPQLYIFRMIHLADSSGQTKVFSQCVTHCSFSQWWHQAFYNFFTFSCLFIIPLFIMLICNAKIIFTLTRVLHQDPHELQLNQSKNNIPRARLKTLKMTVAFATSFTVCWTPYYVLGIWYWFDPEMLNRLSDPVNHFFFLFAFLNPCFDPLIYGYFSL
KiSS-1 receptor (Homo sapiens), sequence (Q969F8 whole entry, looked up): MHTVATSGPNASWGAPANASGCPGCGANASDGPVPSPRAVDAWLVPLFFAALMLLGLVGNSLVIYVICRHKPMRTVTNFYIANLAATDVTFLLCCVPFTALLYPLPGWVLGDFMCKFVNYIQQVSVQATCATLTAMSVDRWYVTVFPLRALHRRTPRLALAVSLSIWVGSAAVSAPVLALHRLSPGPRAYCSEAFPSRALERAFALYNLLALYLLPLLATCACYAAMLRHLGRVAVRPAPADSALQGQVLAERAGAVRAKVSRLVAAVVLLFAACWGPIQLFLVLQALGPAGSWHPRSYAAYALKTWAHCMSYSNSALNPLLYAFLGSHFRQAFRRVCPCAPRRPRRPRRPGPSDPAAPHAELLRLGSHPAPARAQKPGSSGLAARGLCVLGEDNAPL
D(2) dopamine receptor (Homo sapiens), sequence (P14416 whole entry, looked up): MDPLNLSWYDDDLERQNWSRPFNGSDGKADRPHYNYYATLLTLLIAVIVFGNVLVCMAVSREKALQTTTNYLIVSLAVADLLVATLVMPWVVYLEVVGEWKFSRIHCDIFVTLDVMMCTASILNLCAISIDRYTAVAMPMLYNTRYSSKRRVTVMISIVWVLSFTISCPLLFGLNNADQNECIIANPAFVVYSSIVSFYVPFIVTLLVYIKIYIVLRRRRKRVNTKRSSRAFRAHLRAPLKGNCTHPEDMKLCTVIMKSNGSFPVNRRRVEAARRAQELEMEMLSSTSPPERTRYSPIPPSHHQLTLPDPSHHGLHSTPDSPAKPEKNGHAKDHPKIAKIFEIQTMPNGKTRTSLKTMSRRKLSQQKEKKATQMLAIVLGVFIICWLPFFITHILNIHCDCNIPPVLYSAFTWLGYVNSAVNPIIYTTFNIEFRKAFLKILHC

Row | SMILES | Potency [1] | Potency [2] | Potency [3] | Potency [4] | Potency [5] | Potency [6] | Potency [7] | Potency [8] | Potency [9] | Potency [10] | Potency [11] | Potency [12] | Potency [13] | Potency [14] | Potency [15] | Potency [16] | Potency [17] | Potency [18]
1 | CC(C)(C)OC(=O)c1ncn2c1[C@@H]1CCCN1C(=O)c1c(Br)cccc1-2 | inactive | inactive | inactive | inactive | inactive | inactive | inactive | inactive | inactive | inactive | inactive | inactive | inactive | inactive | inactive | inactive | – | –
2 | Cc1ccc(OP(=O)(Oc2ccccc2)Oc2ccccc2)cc1 | inactive | inactive | inactive | inactive | inactive | inactive | inactive | inactive | inactive | inactive | inactive | inactive | inactive | – | inactive | inactive | inactive | –
3 | O=C(N[C@H]1CN2CCC1CC2)c1ccc2c(c1)OCCO2 | inactive | inactive | inactive | inactive | inactive | inactive | inactive | inactive | inactive | inactive | inactive | inactive | inactive | inactive | inactive | inactive | – | –
4 | COP(=S)(NC(C)C)Oc1ccc(C)cc1[N+](=O)[O-] (stereo not given) | inactive | inactive | inactive | inactive | inactive | inactive | inactive | inactive | inactive | inactive | inactive | inactive | – | – | inactive | – | inactive | –
5 | CC(C)O.CC(C)O.OCCN(CCO)CCO.OCCN(CCO)CCO.[Ti] | inactive | inactive | inactive | inactive | inactive | inactive | inactive | inactive | inactive | inactive | – | inactive | inactive | inactive | inactive | inactive | inactive | inactive
6 | O=CC=O | inactive | inactive | inactive | inactive | inactive | inactive | inactive | inactive | inactive | inactive | inactive | – | inactive | – | – | inactive | – | inactive
7 | CSC(C)(C)/C=N/O | inactive | inactive | inactive | inactive | inactive | inactive | inactive | inactive | inactive | – | inactive | inactive | inactive | – | – | – | inactive | inactive
8 | Nc1ccc2c(c1)Cc1ccccc1-2 | inactive | inactive | inactive | inactive | inactive | inactive | inactive | inactive | inactive | inactive | inactive | inactive | – | inactive | inactive | inactive | inactive | –
9 | CC(C)CC(C)Nc1ccc(Nc2ccccc2)cc1 (stereo not given) | 53.5 µM (active) | 23.9 µM (active) | inactive | inactive | inactive | inactive | 45 µM (active) | inactive | – | inactive | – | – | – | – | – | – | – | –
10 | CC(C)(N)Cc1ccc(Cl)cc1 | inactive | inactive | inactive | inactive | inactive | inactive | inactive | inactive | inactive | – | inactive | inactive | inactive | inactive | inactive | inactive | inactive | inactive
11 | CCCCOC(=O)c1ccccc1N | inactive | inactive | inactive | inactive | inactive | inactive | inactive | inactive | inactive | inactive | inactive | inactive | inactive | – | inactive | inactive | 61.4 µM (active) | –

Reference: PubChem BioAssay (Tox21)
